# Source: the supplement of paper PMC4466140
# Legend:
# Assay in all cases: SPOT peptide array binding signal intensity (averaged, normalized) (arbitrary units (background-subtracted, floor 0; scale differs between SH3 domains)); higher = stronger binding of the SH3 domain to the peptide
# [1] = target: AgAbp1
# Procedure, shortened: (§1)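 GST-SH3 fusions from four yeast species, purified on glutathione Sepharose, were incubated at 10 μg/ml overnight at 4°C on membranes of synthetic 15-mer peptides in which cysteines were replaced with serines. Binding signal is the normalized, background-subtracted spot intensity averaged over replicates, in domain-specific arbitrary units.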
# [2] = target: AgBbc1
# Procedure, shortened: as §1
# [3] = target: AgBem1-D1
# Procedure, shortened: as §1
# [4] = target: AgBzz1-D1
# Procedure, shortened: as §1
# [5] = target: AgBzz1-D2
# Procedure, shortened: as §1
# [6] = target: AgCyk3
# Procedure, shortened: as §1
# [7] = target: AgFus1
# Procedure, shortened: as §1
# [8] = target: AgHof1
# Procedure, shortened: as §1
# [9] = target: AgHse1
# Procedure, shortened: as §1
# [10] = target: AgLsb1
# Procedure, shortened: as §1
# [11] = target: AgLsb4
# Procedure, shortened: as §1
# [12] = target: AgMyo5
# Procedure, shortened: as §1
# [13] = target: AgNbp2
# Procedure, shortened: as §1
# [14] = target: AgRvs167
# Procedure, shortened: as §1
# [15] = target: AgSho1
# Procedure, shortened: as §1
# [16] = target: AgSla1-D1-D2
# Procedure, shortened: as §1
# [17] = target: AgSla1-D3
# Procedure, shortened: as §1
# [18] = target: CaAbp1-D1
# Procedure, shortened: as §1
# [19] = target: CaAbp1-D2
# Procedure, shortened: as §1
# [20] = target: CaBbc1
# Procedure, shortened: as §1
# [21] = target: CaBem1-D1
# Procedure, shortened: as §1
# [22] = target: CaBzz1-D1
# Procedure, shortened: as §1
# [23] = target: CaBzz1-D2
# Procedure, shortened: as §1
# [24] = target: CaCyk3
# Procedure, shortened: as §1
# [25] = target: CaFus1
# Procedure, shortened: as §1
# [26] = target: CaHof1
# Procedure, shortened: as §1
# [27] = target: CaHse1
# Procedure, shortened: as §1
# [28] = target: CaLsb1
# Procedure, shortened: as §1
# [29] = target: CaLsb4
# Procedure, shortened: as §1
# [30] = target: CaMyo5
# Procedure, shortened: as §1
# [31] = target: CaNbp2
# Procedure, shortened: as §1
# [32] = target: CaRvs167
# Procedure, shortened: as §1
# [33] = target: CaRvs167-3
# Procedure, shortened: as §1
# [34] = target: CaSho1
# Procedure, shortened: as §1
# [35] = target: CaSla1-D1-D2
# Procedure, shortened: as §1
# [36] = target: CaSla1-D3
# Procedure, shortened: as §1
# [37] = target: ScAbp1
# Procedure, shortened: as §1
binder,measurement,setting,value
RVRKTHVPASKRPSG,SPOT peptide array binding signal intensity,[1],81.5
same,SPOT peptide array binding signal intensity,[2],105
same,SPOT peptide array binding signal intensity,[3],48.5
same,SPOT peptide array binding signal intensity,[4],2
same,SPOT peptide array binding signal intensity,[5],≤ 0
same,SPOT peptide array binding signal intensity,[6],1
same,SPOT peptide array binding signal intensity,[7],118
same,SPOT peptide array binding signal intensity,[8],7
same,SPOT peptide array binding signal intensity,[9],210
same,SPOT peptide array binding signal intensity,[10],0.75
same,SPOT peptide array binding signal intensity,[11],18
same,SPOT peptide array binding signal intensity,[12],≤ 0
same,SPOT peptide array binding signal intensity,[13],91
same,SPOT peptide array binding signal intensity,[14],1
same,SPOT peptide array binding signal intensity,[15],5
same,SPOT peptide array binding signal intensity,[16],18
same,SPOT peptide array binding signal intensity,[17],1.5
same,SPOT peptide array binding signal intensity,[18],919
same,SPOT peptide array binding signal intensity,[19],520
same,SPOT peptide array binding signal intensity,[20],188
same,SPOT peptide array binding signal intensity,[21],18
same,SPOT peptide array binding signal intensity,[22],30
same,SPOT peptide array binding signal intensity,[23],48.8
same,SPOT peptide array binding signal intensity,[24],7.5
same,SPOT peptide array binding signal intensity,[25],200
same,SPOT peptide array binding signal intensity,[26],0.5
same,SPOT peptide array binding signal intensity,[27],9.75
same,SPOT peptide array binding signal intensity,[28],0.5
same,SPOT peptide array binding signal intensity,[29],33
same,SPOT peptide array binding signal intensity,[30],≤ 0
same,SPOT peptide array binding signal intensity,[31],216
same,SPOT peptide array binding signal intensity,[32],1
same,SPOT peptide array binding signal intensity,[33],7.25
same,SPOT peptide array binding signal intensity,[34],89
same,SPOT peptide array binding signal intensity,[35],112
same,SPOT peptide array binding signal intensity,[36],≤ 0
same,SPOT peptide array binding signal intensity,[37],15.5
